The list is not random: actives were taken first. Their share in the collection is about 4.2%.
DAX1 inh – DAX1 (NR0B1) inhibition, primary screen | actives 1.1% (n = 370,000) | inhibition, % at 6.8 µM | HEK293T StAR-luciferase reporter, SF-1/DAX-1 repression relief | AID 652010;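 active = inhibition above the mean over all tested compounds plus 3 SD, cut at about 3.6% in these data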;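 also: 0% = DAX-1 cells with DMSO and 100% = cells lacking DAX-1 with DMSO; higher inhibition means more luminescence from relief of DAX-1 repression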
ssDAF-12 act – S. stercoralis DAF-12 activation, primary screen | HEK293 ssDAF-12/GRIP1 lit1-tk-luc reporter, luminescence; % of 3 µM dafachronic acid response | activation, % at 6.8 µM | actives 1% (n = 370,000) | AID 652126;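 active = activation above the mean over all tested compounds plus 3 SD, cut at about 0.9% in these data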;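 also: 0% = DMSO-only wells and 100% = 3 µM delta7-dafachronic acid wells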
SMARCA2 act – SMARCA2 function activation, primary screen; MG213 cells, MMTV-luciferase reporter, dexamethasone, overnight; activation, % at 9.1 µM; actives 1% (n = 370,000); AID 652017; in the data active = activation above about 7.8%;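 also: 0% = vehicle wells and 100% = reference activator wells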
hcDAF12 agonist – H. contortus DAF-12 activation, primary screen; AID 652067; HEK293 hcDAF-12 lit1-tk-luc reporter, luminescence; 0% DMSO, 100% Δ7-dafachronic acid; actives 1.4% (n = 370,000); activation, % at 6.8 µM;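 active = activation above the mean of all tested compounds plus 3 SD, cut at about 5.5% in these data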;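 also: 100% = response to 3 µM Δ7-dafachronic acid high control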
hgDAF12 agonist – activates the H. glycines DAF-12 receptor ligand-binding domain. HEK293 GAL4-hgDAF12 UAS-luciferase reporter, agonist luminescence; normalized to butyrate control. activation, % at 6.8 µM. actives 1.8% (n = 370,000);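 active = activation above a cutoff set at the mean of all screened compounds plus 3 SD, cut at about 10% in these data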;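 also: 0% = DMSO wells and 100% = sodium butyrate wells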
Numbers without * were called inactive.

Screening COc1ccccc1CC(=O)Nc1cc(C)ccn1 returned DAX1 inh 1, ssDAF-12 act 1.3*, SMARCA2 act 2, hcDAF12 agonist 5 and hgDAF12 agonist 6.
`COc1ccc(C(=O)Nc2ccccc2C(N)=O)cc1` gave DAX1 inh 2, ssDAF-12 act 0, SMARCA2 act 4, hcDAF12 agonist 0 and hgDAF12 agonist 13*.
Screening CCOC(=O)CC[C@@]1(C(=O)OCC)C[C@@H](CC(=O)NCCc2ccccc2OC)C(=O)N2CCCC=C21 returned DAX1 inh -1, ssDAF-12 act -1, SMARCA2 act -4, hcDAF12 agonist -1 and hgDAF12 agonist -3.
CC(C)CNC(=O)OCc1cn(Cc2ccccc2)nn1 was read as DAX1 inh 0, ssDAF-12 act -1, SMARCA2 act -1, hcDAF12 agonist 2 and hgDAF12 agonist 9.
For O=C(NCCc1ccccc1)OCc1cn(Cc2ccc(F)cc2F)nn1 the results were DAX1 inh 0, ssDAF-12 act -2, SMARCA2 act -4, hcDAF12 agonist -1 and hgDAF12 agonist 2.
`O=C(CNC(=O)c1cccc(S(=O)(=O)N2CCc3ccccc32)c1)Nc1ccccc1Br` gave DAX1 inh -1, ssDAF-12 act 1.2*, SMARCA2 act 0, hcDAF12 agonist -2 and hgDAF12 agonist -7.
Screening CCc1cc2c(=O)c(-c3nc4ccccc4n3C)c(COCC(=O)O)oc2cc1O returned DAX1 inh 1, ssDAF-12 act 0, SMARCA2 act 0, hcDAF12 agonist 2 and hgDAF12 agonist 1.
Screening CC(C)(C)S(=O)N1C[C@H]2CC(=O)C=C2[C@@H]1CCO (stereo partly drawn) returned DAX1 inh -1, ssDAF-12 act -1, SMARCA2 act -4, hcDAF12 agonist 0 and hgDAF12 agonist -1.
For O=C(CNC(=O)c1ccco1)Nc1cccc(Cl)c1 the results were DAX1 inh 0, ssDAF-12 act 0, SMARCA2 act -1, hcDAF12 agonist 5.8* and hgDAF12 agonist 1.
`COc1ccc(S[C@]2(C(=O)N3CCCC3)CC(=O)N(C(=O)CCc3ccccc3)[C@@H]2c2ccc(OC)cc2)cc1` gave DAX1 inh -2, ssDAF-12 act -1, SMARCA2 act -3, hcDAF12 agonist -2 and hgDAF12 agonist 1.
Screening O=C1c2ccccc2C(c2nnnn2-c2ccc3c(c2)OCCO3)N1CCCn1ccnc1 (stereo not drawn) returned DAX1 inh 3.9*, ssDAF-12 act 0, SMARCA2 act 7, hcDAF12 agonist 1 and hgDAF12 agonist 1.
Screening Cc1ccc2nc(-c3ccc(F)cc3)c(Cc3ccsc3)n2c1 returned DAX1 inh 2, ssDAF-12 act 1, SMARCA2 act 4, hcDAF12 agonist 2 and hgDAF12 agonist 10*.
`COc1ccc2c(c1)CNC2CS(=O)(=O)NCc1ccccc1` (stereo not drawn) gave DAX1 inh -1, ssDAF-12 act -1, SMARCA2 act -3, hcDAF12 agonist 3 and hgDAF12 agonist 1.
Cc1c(NC(=O)C2CCCN(S(=O)(=O)c3ccc(C(C)(C)C)cc3)C2)c(=O)n(-c2ccccc2)n1C (stereo not drawn) was read as DAX1 inh 0, ssDAF-12 act -1, SMARCA2 act -1, hcDAF12 agonist -2 and hgDAF12 agonist -2.
For Cc1cccc(NC(=O)c2onc3c2CCCC3)c1C the results were DAX1 inh 2, ssDAF-12 act 0, SMARCA2 act 4, hcDAF12 agonist 2 and hgDAF12 agonist 11*.
CC1CCCC(C)N1C(=O)c1cc(-c2ccco2)on1 (stereo not drawn) was read as DAX1 inh 0, ssDAF-12 act 1, SMARCA2 act 1, hcDAF12 agonist 0 and hgDAF12 agonist -1.
`COc1ccc(CSc2nnc(C)s2)cc1F` gave DAX1 inh 2, ssDAF-12 act 0, SMARCA2 act 5, hcDAF12 agonist 1 and hgDAF12 agonist 11*.
`CCOC(=O)CC(=O)CSc1nc2c(cc1C#N)CCCCC2` gave DAX1 inh 3, ssDAF-12 act 1, SMARCA2 act 6, hcDAF12 agonist 5 and hgDAF12 agonist 11*.
For COc1ccc(-c2nnc3ccc(SCC(=O)Nc4nc5ccccc5s4)nn23)cc1OC the results were DAX1 inh -1, ssDAF-12 act -1, SMARCA2 act 1, hcDAF12 agonist 0 and hgDAF12 agonist 11*.
For CC1(C(=O)NS(=O)(=O)c2ccc(F)cc2F)CCN1C(=O)C1(c2ccc(Cl)cc2)CCC1 (stereo not drawn) the results were DAX1 inh 0, ssDAF-12 act -1, SMARCA2 act -2, hcDAF12 agonist -2 and hgDAF12 agonist 0.
For Clc1cccc(N=NN2CCOCC2)c1Cl the results were DAX1 inh 0, ssDAF-12 act 1.7*, SMARCA2 act -3, hcDAF12 agonist 1 and hgDAF12 agonist 4.
`COc1cccc(C(=O)Nc2ccc(N(C)C)cc2)c1OC` gave DAX1 inh 3, ssDAF-12 act 0, SMARCA2 act -3, hcDAF12 agonist 2 and hgDAF12 agonist 12*.
Screening COC(=O)c1ccc(-c2ccc3c(c2)[C@]2(CCC[C@@H](OCc4ccccc4)[C@@H]2NC(=O)CCc2ccccc2)C(=O)N3Cc2ccccc2)cc1 returned DAX1 inh 0, ssDAF-12 act -1, SMARCA2 act -5, hcDAF12 agonist -2 and hgDAF12 agonist -3.
Screening CCc1nnc(NC(=S)Nc2ccccc2)s1 returned DAX1 inh 2, ssDAF-12 act 0, SMARCA2 act 7.8*, hcDAF12 agonist 4 and hgDAF12 agonist 12*.
For Cc1cc(CNC(=O)Cn2nc(C)c([N+](=O)[O-])c2C)c2ccccc2n1 the results were DAX1 inh 4.3*, ssDAF-12 act -2, SMARCA2 act -1, hcDAF12 agonist -2 and hgDAF12 agonist -2.
Screening Cc1ccc(O)c(NC(=S)NC(=O)/C=C/c2ccco2)c1 returned DAX1 inh -1, ssDAF-12 act 0, SMARCA2 act 4, hcDAF12 agonist 4 and hgDAF12 agonist 12*.
Cc1ccccc1NC(=O)NC1(C(=O)N2CCOCC2)CCCCC1 was read as DAX1 inh 0, ssDAF-12 act -1, SMARCA2 act 4, hcDAF12 agonist 0 and hgDAF12 agonist -2.
Screening CC(=O)c1ccc(NC(=O)Nc2cccc(Cl)c2)cc1 returned DAX1 inh 3, ssDAF-12 act 1, SMARCA2 act -1, hcDAF12 agonist 3 and hgDAF12 agonist 13*.
`O=C(c1cc2cc(F)ccc2[nH]1)N1CCC(Cc2ccccc2)CC1` gave DAX1 inh 0, ssDAF-12 act 0.9*, SMARCA2 act -1, hcDAF12 agonist 5 and hgDAF12 agonist 1.
N/C(=N\OC(=O)COc1ccc(Br)cc1)c1ccncc1 was read as DAX1 inh 0, ssDAF-12 act 0, SMARCA2 act -2, hcDAF12 agonist 3 and hgDAF12 agonist 2.
For Cc1ccc(N2C(=O)N(CC(=O)Nc3ccc(C)cc3[N+](=O)[O-])C(=O)C2C)cc1 (stereo not drawn) the results were DAX1 inh 3.6*, ssDAF-12 act -1, SMARCA2 act 0, hcDAF12 agonist 0 and hgDAF12 agonist 2.

Screening results as filed in PubChem.
